The source made the active and inactive calls. Unless noted, no rule for the calls is given here.

Assay [1] is described as follows: liver-stage malaria parasite load reduction – cell-based, known kinase inhibitor set, luminescence, hepatoma host viability (AID 624392).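 Also: infected cells incubated roughly two days before readout.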 The following applies: Plasmodium liver stage in hepatoma cells, luciferase luminescence, concentration not given here; liver cell % of control: measured here: host liver cell viability; parasite % of control: stronger effect = lower value.

Assay [2] is described as follows: altered dexamethasone sensitivity, NF-kB reporter, cell-based, luciferase, IL-1B stimulus (AID 624486).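 As to percent of negative control (+Dex): 100% = mean signal of vehicle control wells on the plate.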 Conditions: IL-1B + dexamethasone, luminescence; percent of negative control (+Dex): actives lie on both sides, concentration not given here; z-score: measured here: IL-1B alone, no Dex.
Assay [3] in a line: C. elegans survival during P. aeruginosa infection – whole organism (AID 651566).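 Also: tested at 14 µM; sign flipped so higher z means a lower ratio.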 Conditions: C. elegans killed by P. aeruginosa, survival ratio.
The nature of assay [4]: pro-inflammatory signaling induction in mouse macrophages – cell-based, murine, luminescence (AID 652131). The following applies: murine macrophage pro-inflammatory reporter, stronger effect = higher value.
The target in assay [5] is Cellular tumor antigen p53 (Homo sapiens) (UniProt P04637). Kind of assay: GFP-p53 level modulators in HPV16+ cells – imaging, known kinase inhibitor set, EGFP/DsRed ratio (AID 1053116).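 Also: cells exposed to compounds for 24 h at 37 °C before reading.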 Conditions: GFP-p53 stability, stronger effect = higher value; EGFP object count: measured here: GFP-p53 positive objects count.
Cellular tumor antigen p53 (Homo sapiens), sequence (P04637 whole entry, looked up): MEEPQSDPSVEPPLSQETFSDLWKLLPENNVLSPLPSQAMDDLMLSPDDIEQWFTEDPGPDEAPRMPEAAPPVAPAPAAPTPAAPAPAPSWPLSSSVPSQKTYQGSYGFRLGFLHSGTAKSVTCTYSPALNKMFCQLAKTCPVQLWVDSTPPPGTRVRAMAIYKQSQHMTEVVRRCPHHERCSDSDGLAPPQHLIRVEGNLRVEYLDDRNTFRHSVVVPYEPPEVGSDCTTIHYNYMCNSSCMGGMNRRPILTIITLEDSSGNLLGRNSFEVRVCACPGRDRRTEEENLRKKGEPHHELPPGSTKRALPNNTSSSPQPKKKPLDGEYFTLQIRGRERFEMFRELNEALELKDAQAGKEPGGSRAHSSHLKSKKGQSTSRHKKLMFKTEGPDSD
Assay [6] in a line: inducers of IRF3 signaling, differentiated THP-1 – cell-based, PMA-stimulated THP-1, luminescence (AID 1053176). The following applies: PMA-differentiated THP-1, IRF3 reporter luminescence; stronger effect = higher value.
A short description of assay [7]: MELAS cybrid and Rieske KO viability enhancers – cell-based, MELAS cybrids, Rieske KO mouse fibroblasts, CellTiter-Glo, primary screen (AID 1508586;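 active = mean z-score across replicates of 1.96 or higher in either the MELAS or the Rieske mutant cell line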;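 also: z relative to plate mean and SD of compound and empty wells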). Conditions: low glucose. A general note: ATP-based viability assays read luminescence as a measure of living cells.
[8] abbreviates: MELAS cybrid survival, CellTiter-Glo 48 h, stronger effect = higher value.
[9] abbreviates: Rieske KO mouse fibroblast survival, CellTiter-Glo 72 h.

As for `NS(=O)(=O)c1ccc(N=Nc2c(O)[nH]c3cccc(CCc4ccncc4)c23)cc1`, in assay [1], the liver cell % of control was 87.4%. Besides, the parasite % of control in assay [1] was 102% (inactive). In addition, the percent of negative control (+Dex) in assay [2] is 92.5% (inactive). Besides, the z-score in assay [2] is -0.56; in assay [3] it was -0.35 (inactive); in assay [4], 4.97 (inactive); in assay [7] (setting [8]), -0.234 (inactive); in assay [7] (setting [9]), -0.178. Moreover, in assay [5], the EGFP object count was determined as 4. In addition, the EGFP/DsRed ratio in assay [5] was 0.0896 (inactive). For the same compound, the fraction signal in assay [6] is -0.003 (inactive).

In the case of `Cc1cc(O)cc(C)c1/C=C/c1cncc(-c2nn[nH]n2)c1`, the liver cell % of control in assay [1] worked out at 110%. Besides, in assay [1], the parasite % of control is 109% (inactive). Moreover, the percent of negative control (+Dex) in assay [2] is 106% (inactive). Moreover, the z-score was -0.05 in assay [2]; 0.305 (inactive) in assay [3]; 3.53 (inactive) in assay [4]; -0.295 (inactive) in assay [7] (setting [8]); -0.403 in assay [7] (setting [9]). For the same compound, the EGFP object count in assay [5] came out at 4.5. The EGFP/DsRed ratio in assay [5] is 0.0667 (inactive). The fraction signal in assay [6] was -0.004 (inactive).

For the compound `Cc1ccc2c(-c3ccnc(Nc4cccc(C(F)(F)F)c4)n3)c(-c3ccccc3)nn2n1`, the liver cell % of control in assay [1] came to 84.8%. The parasite % of control in assay [1] is 47.5% (inactive). Moreover, the percent of negative control (+Dex) in assay [2] is 89.5% (inactive). Also, the z-score in assay [2] was -3.32; in assay [3] it was -0.495 (inactive); in assay [4] it was -1.57 (inactive); in assay [7] (setting [8]) it was 0.907 (inactive); in assay [7] (setting [9]) it was -0.257. In addition, the EGFP object count in assay [5] was 2.5. Moreover, the EGFP/DsRed ratio in assay [5] was 0.0663 (inactive). The fraction signal in assay [6] is -0.0065 (inactive).

In turn, `COC(=O)c1sc(-n2cnc3cc(OC)c(OC)cc32)cc1OCc1ccccc1C(F)(F)F` yielded a liver cell % of control in assay [1] of 103%. The parasite % of control in assay [1] was 126% (inactive). The percent of negative control (+Dex) in assay [2] was 86% (inactive). Further, the z-score in assay [2] was 0.12; in assay [3], 0.885 (inactive); in assay [4], 0.445 (inactive); in assay [7] (setting [8]) it was -0.644 (inactive); in assay [7] (setting [9]) it was 0.293. In addition, in assay [5], the EGFP object count was determined as 4.5. Also, the EGFP/DsRed ratio in assay [5] is 0.108 (inactive). Also, the fraction signal in assay [6] is -0.003 (inactive).

As to `CN1CCC(n2cnc(-c3ccc(F)cc3)c2-c2ccnc(NCCO)n2)CC1`, in assay [1], the liver cell % of control came out at 86.8%. Besides, the parasite % of control in assay [1] is 138% (inactive). Also, in assay [2], the percent of negative control (+Dex) was 102% (inactive). Moreover, the z-score in assay [2] is 1.04; in assay [3], 0.4 (inactive); in assay [4], 0.387 (inactive); in assay [7] (setting [8]), -0.289 (inactive); in assay [7] (setting [9]), -0.297. Further, in assay [5], the EGFP object count was 3.5. In addition, the EGFP/DsRed ratio in assay [5] was 0.139 (inactive). In assay [6], the fraction signal was -0.0015 (inactive).

`CNC(=O)c1cncc(/C=C/c2ccccc2Cl)c1` registered a liver cell % of control in assay [1] of 165%. In assay [1], the parasite % of control is 16.8% (inactive). In addition, the percent of negative control (+Dex) in assay [2] is 109% (inactive). For the same compound, the z-score is 0.82 in assay [2]; -0.36 (inactive) in assay [3]; 1.43 (inactive) in assay [4]; 1.56 (inactive) in assay [7] (setting [8]); -0.00226 in assay [7] (setting [9]). In addition, the EGFP object count in assay [5] is 6.5. The EGFP/DsRed ratio in assay [5] is 0.185 (inactive). Also, the fraction signal in assay [6] is 0.0005 (inactive).

In assay [1], `CC1=C(C(=O)Nc2ccc3n[nH]c(C)c3c2)C(c2ccc(C(F)(F)F)cc2)CC(=O)N1` (stereo not given) came in with a liver cell % of control of 99.2%. In addition, the parasite % of control in assay [1] was 202% (inactive). Also, in assay [2], the percent of negative control (+Dex) was 82.5% (inactive). For the same compound, the z-score in assay [2] was -1.14; in assay [3], 0.355 (inactive); in assay [4], -0.104 (inactive); in assay [7] (setting [8]) it was -0.0625 (inactive); in assay [7] (setting [9]), -0.632. For the same compound, the EGFP object count in assay [5] worked out at 2.5. For the same compound, the EGFP/DsRed ratio in assay [5] was 0.0851 (inactive). In assay [6], the fraction signal is -0.006 (inactive).

Turning to `COc1cc(C)c(NC(=O)CN(C)C)cc1Nc1nc(Nc2cccc(F)c2C(N)=O)c2cc[nH]c2n1`, the liver cell % of control in assay [1] was determined as 63%. In assay [1], the parasite % of control was 550% (inactive). The percent of negative control (+Dex) in assay [2] was 93% (inactive). Further, the z-score in assay [2] was -0.195; in assay [3], -0.165 (inactive); in assay [4] it was 5.12 (inactive); in assay [7] (setting [8]) it was 1.87 (inactive); in assay [7] (setting [9]), -0.0279. In addition, in assay [5], the EGFP object count came out at 21. In addition, the EGFP/DsRed ratio in assay [5] is 0.493 (inactive). Besides, the fraction signal in assay [6] is -0.0105 (inactive).

For the compound `Cc1ccc(C(=O)NC2CCCCC2)cc1-c1ccc(C(=O)NCC2CC2)cc1`, in assay [1], the liver cell % of control stood at 103%. Besides, the parasite % of control in assay [1] is 134% (inactive). Also, the percent of negative control (+Dex) in assay [2] is 88.5% (inactive). In addition, the z-score in assay [2] is 0.05; in assay [3] it was 1.71 (inactive); in assay [4], 0.167 (inactive); in assay [7] (setting [8]), -0.861 (inactive); in assay [7] (setting [9]), 0.203. Moreover, in assay [5], the EGFP object count is 5.5. For the same compound, in assay [5], the EGFP/DsRed ratio is 0.116 (inactive). Moreover, the fraction signal in assay [6] was -0.007 (inactive).

`Cc1ccc2c(-c3ccnc(Nc4ccccc4)n3)c(-c3ccc(F)cc3)nn2n1` gave a liver cell % of control in assay [1] of 152%. Also, in assay [1], the parasite % of control was 12.5% (active). The percent of negative control (+Dex) in assay [2] is 81% (inactive). The z-score in assay [2] was -1.78; in assay [3] it was 0.225 (inactive); in assay [4], -0.658 (inactive); in assay [7] (setting [8]) it was 0.41 (inactive); in assay [7] (setting [9]) it was -0.16. Also, in assay [5], the EGFP object count is 6. Besides, in assay [5], the EGFP/DsRed ratio is 0.152 (inactive). In assay [6], the fraction signal is -0.0025 (inactive).

In the case of `CCOc1ccc2c(-c3ccnc(Nc4cccc(C(F)(F)F)c4)n3)cnn2n1`, in assay [1], the liver cell % of control turned out to be 69.9%. Besides, the parasite % of control in assay [1] is 174% (inactive). Moreover, in assay [2], the percent of negative control (+Dex) was 78% (inactive). For the same compound, the z-score in assay [2] was 0; in assay [3], 0.335 (inactive); in assay [4], -0.613 (inactive); in assay [7] (setting [8]) it was -0.0749 (inactive); in assay [7] (setting [9]) it was -0.0737. Further, the EGFP object count in assay [5] stood at 10. Besides, the EGFP/DsRed ratio in assay [5] was 0.229 (inactive). For the same compound, in assay [6], the fraction signal is 0.0035 (inactive).

On to `COC(=O)c1cncc(/C=C/c2c(C)cc(O)cc2C)c1`, for which, in assay [1], the liver cell % of control worked out at 108%. For the same compound, the parasite % of control in assay [1] is 131% (inactive). Besides, in assay [2], the percent of negative control (+Dex) was 108% (inactive). The z-score in assay [2] is 1.96; in assay [3], 0.295 (inactive); in assay [4], -0.608 (inactive); in assay [7] (setting [8]), 0.159 (inactive); in assay [7] (setting [9]) it was 0.14. In addition, the EGFP object count in assay [5] amounted to 4.5. Also, the EGFP/DsRed ratio in assay [5] was 0.286 (inactive). Moreover, the fraction signal in assay [6] was -0.0065 (inactive).

Take `CN1CCN(CCCNc2nc3ccc(Oc4ccc(NC(=O)Nc5cc(C(F)(F)F)ccc5F)cc4)cc3[nH]2)CC1`: the liver cell % of control in assay [1] turned out to be 95.2%. In addition, the parasite % of control in assay [1] was 94.4% (inactive). The percent of negative control (+Dex) in assay [2] was 97.5% (inactive). Moreover, the z-score was 0.025 in assay [2]; -0.94 (inactive) in assay [3]; 1.21 (inactive) in assay [4]; -0.0444 (inactive) in assay [7] (setting [8]); -0.286 in assay [7] (setting [9]). In addition, in assay [5], the EGFP object count stood at 3.5. The EGFP/DsRed ratio in assay [5] was 0.103 (inactive). In addition, the fraction signal in assay [6] is -0.0045 (inactive).

Compound `c1cnn2ncc(-c3ccnc(NCCCN4CCOCC4)n3)c2c1` yielded a liver cell % of control in assay [1] of 91.2%. Further, in assay [1], the parasite % of control was 426% (inactive). Moreover, the percent of negative control (+Dex) in assay [2] was 57% (inactive). The z-score is -4.11 in assay [2]; 0.63 (inactive) in assay [3]; -1.59 (inactive) in assay [4]; -0.792 (inactive) in assay [7] (setting [8]); -0.375 in assay [7] (setting [9]). The EGFP object count in assay [5] turned out to be 1.5. Moreover, the EGFP/DsRed ratio in assay [5] is 0.248 (inactive). Further, in assay [6], the fraction signal was -0.004 (inactive).

Regarding `Nc1nonc1-c1nc2cnccc2n1C1CCCCC1`, the liver cell % of control in assay [1] came to 69%. The parasite % of control in assay [1] is 61.4% (inactive). For the same compound, the percent of negative control (+Dex) in assay [2] is 29.5% (active). Besides, the z-score is -7.08 in assay [2]; -0.155 (inactive) in assay [3]; -0.857 (inactive) in assay [4]; -0.132 (inactive) in assay [7] (setting [8]); -0.207 in assay [7] (setting [9]). The EGFP object count in assay [5] was 3.5. Further, the EGFP/DsRed ratio in assay [5] is 0.0658 (inactive). Further, the fraction signal in assay [6] is -0.002 (inactive).
